# Screens (PubChem BioAssay)
# Most compounds without a hit are left out; they make up all but 12% or so of the library.
# Sfp PPTase inh = blocks B. subtilis Sfp PPTase activity; Q9F4F7; Biochemical Sfp PPTase activity, qHTS; Potency, µM, without a hit: largest response in the series, negative = inhibition, usual class: inhibitors; 310,000 tested, 3.5% active; AID 1490;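 further: the enzyme is Sfp with the accession as filed and its product quenches rhodamine fluorescence; 0% = enzyme reaction without inhibitor and -100% = no enzyme wells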
#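 Buffer: 50 mM Hepes-Na pH 7.6, 10 mM MgCl2, 0.01% Nonidet P-40, 0.01% BSA. Enzyme 15 nM, pre-exposed to compound 15 min; substrates then added and fluorescence change tracked over 30 min.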
# BAZ2B block = blocks human BAZ2B; Q9UIF8; AlphaScreen BAZ2B-H3K14Ac peptide displacement; Potency, µM (doses to about 114 µM), without a hit: at the highest dose activity change, negative = inhibition, usual class: inhibitors; 360,000 tested, 4.4% active; further: on the % scale 0 is the no-effect control and ±100 the full control effect; nearly all actives have a fitted effect of over 60% in size
#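 BAZ2B (50 nM) with biotin-H3(5-23)K14Ac peptide (50 nM) in PBS pH 7.4, 0.01% Tween-20, preformed 30 min, then compound 30 min at room temperature; top concentration 110uM. AlphaScreen streptavidin donor/nickel chelate acceptor beads (10 ug/mL final), 20 min dark, signal read.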
# G9a inh = G9a (human) methyltransferase inhibition. G9a H3K9 monomethylation, AlphaScreen, 2 h. Potency, µM (highest dose often 102 µM), without a hit: at the top dose activity, negative = inhibition, hits mostly inhibitors. 350,000 tested, 8.8% active. AID 504332; further: on the % scale 0 is the no-effect control and ±100 the full control effect; nearly all actives have a fitted effect of over 75% in size
#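 Step 1: enzyme (final 20 nM) with compound, 15 min RT. Step 2: substrate peptide 500 nM and SAM 20 uM, 2 h RT. Step 3: anti-H3K9me1 antibody and AlphaScreen beads, 10 min, then plate read.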
# HP1b binding inh = inhibitors of HP1-beta chromodomain binding to methylated histone tails; 390,000 tested, 0.56% active; Potency, µM (highest dose often 114 µM), inactives show top-dose activity change, negative = inhibition, usual class: inhibitors; AlphaScreen HP1-beta / biotin-H3K9me3 peptide binding; AID 540317; P83916; further: nearly all actives have a fitted effect of over 70% in size
#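 HP1-beta protein (50 nM final) preincubated 30 min at room temperature with biotinylated H3(1-18)K9me3 peptide (50 nM) in PBS pH 7.4, 0.01% Tween-20, then compound added for 30 min. AlphaScreen streptavidin donor/nickel chelate acceptor beads (10 ug/mL final), 30 min dark, luminescence read.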
# L3MBTL1 inh = blocks human L3MBTL1; AlphaScreen L3MBTL1–H3K9me1 peptide binding; AID 485360; Potency, µM (series often up to 57.1 µM), for the others: at the highest dose activity, negative = inhibition, usual class: inhibitors; Q9Y468; 230,000 tested, 0.66% active; further: on the % scale 0 is the no-effect control and ±100 the full control effect; nearly all actives have a fitted effect of over 60% in size
#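 Displacement of a biotinylated histone H3(1-15) peptide monomethylated at Lys9 (75 nM) from L3MBTL1 (50 nM) was measured by AlphaScreen after a 30 min room-temperature compound incubation; cefsulodin titration served as intraplate control.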
# JMJD2A Tudor = blocks the human JMJD2A Tudor domain | AlphaScreen JMJD2A-Tudor / H3K4me3 peptide binding | Potency, µM (highest dose often 114 µM), for the others: at the highest dose activity change, negative = inhibition, usual class: inhibitors | 390,000 tested, 4.4% active | AID 504339; further: on the % scale 0 is the no-effect control and ±100 the full control effect; nearly all actives have a fitted effect of over 50% in size
# Target sequence (O75164 whole entry, looked up, the tested form may be a part): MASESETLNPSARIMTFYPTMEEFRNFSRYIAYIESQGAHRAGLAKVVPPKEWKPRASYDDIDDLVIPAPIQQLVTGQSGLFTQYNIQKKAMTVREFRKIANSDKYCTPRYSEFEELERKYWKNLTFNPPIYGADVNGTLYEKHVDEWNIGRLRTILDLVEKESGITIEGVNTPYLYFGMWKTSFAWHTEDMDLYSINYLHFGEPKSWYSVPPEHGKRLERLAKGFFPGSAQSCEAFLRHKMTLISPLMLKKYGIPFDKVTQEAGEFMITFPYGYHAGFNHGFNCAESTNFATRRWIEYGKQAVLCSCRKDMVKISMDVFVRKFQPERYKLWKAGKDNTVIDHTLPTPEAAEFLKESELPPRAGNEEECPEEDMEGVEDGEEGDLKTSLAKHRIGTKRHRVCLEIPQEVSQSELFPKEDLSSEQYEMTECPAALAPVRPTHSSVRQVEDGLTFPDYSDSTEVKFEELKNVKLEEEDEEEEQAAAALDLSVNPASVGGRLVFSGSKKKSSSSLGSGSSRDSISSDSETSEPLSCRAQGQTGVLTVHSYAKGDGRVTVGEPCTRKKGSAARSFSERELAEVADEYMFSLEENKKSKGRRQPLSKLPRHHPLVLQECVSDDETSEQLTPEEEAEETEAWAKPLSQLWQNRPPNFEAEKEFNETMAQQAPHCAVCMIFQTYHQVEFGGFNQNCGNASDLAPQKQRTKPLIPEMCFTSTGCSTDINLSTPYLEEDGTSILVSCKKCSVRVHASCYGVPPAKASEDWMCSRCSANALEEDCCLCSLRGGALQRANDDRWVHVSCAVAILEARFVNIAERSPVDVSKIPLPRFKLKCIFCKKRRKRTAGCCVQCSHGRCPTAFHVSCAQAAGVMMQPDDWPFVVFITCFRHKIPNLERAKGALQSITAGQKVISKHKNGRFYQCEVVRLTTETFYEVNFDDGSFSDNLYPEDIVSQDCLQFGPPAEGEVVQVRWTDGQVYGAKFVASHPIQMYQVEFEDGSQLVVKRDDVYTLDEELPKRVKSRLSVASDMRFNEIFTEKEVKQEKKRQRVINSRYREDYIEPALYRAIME
# Active calls of the source: *; ? = inconclusive; . = no result shown; [ ] = dose if it differs, or a comment. The call rests on the fitted dose curve; in most records, active means well fitted curve in the direction sought with a large enough effect; inconclusive means small, poorly fitted or top-dose-only effect, or another doubt; inactive means no such curve, though single readings can be large; an effect the other way counts as inactive or inconclusive. Potency means the concentration at half of the fitted maximal effect.
SMILES,Sfp PPTase inh,BAZ2B block,G9a inh,HP1b binding inh,L3MBTL1 inh,JMJD2A Tudor
CCOc1cccc2c1Oc1nc(-c3ccccc3)nc(SCC(=O)Nc3ccc(F)cc3)c1C2,.,-5%,?,25%,.,-10%
COc1cccc(CCNc2ncnc3c2nnn3C)c1,.,-4%,11%[59 µM],-7%,.,-13%
COc1ccc(NC(=O)Nc2nnc(C)s2)cc1,.,2%,7%[59 µM],28%,.,2%
N#C/C(=C(\O)c1ccco1)c1ccccn1,-1%,-6%,?,37%,-2%,?
CCN1/C(=N\N)c2cccc3cccc1c23,35µM*,7.9µM*,-169%[59 µM],?,-27%,7.9µM*
COc1cc2c(cc1OC)C(c1cc3cc4c(cc3[nH]c1=O)OCO4)N(C(=O)C1CC1)CC2 (configuration not stated),40µM*,7%,10%[59 µM],18%,-14%,-24%
Cc1ccc(/C=C/C(=O)OCC(=O)Nc2cccc(S(=O)(=O)N(C)C)c2)o1,-16%,79µM*,?,-25%,-9%,-29%
Fc1cccc(F)c1-c1nc2c(s1)CCc1onc(-c3ccc(Br)cc3)c1-2,.,.,.,-6%,.,-14%
COc1ccc(-c2noc(CSc3nc(N)cc(=O)[nH]3)n2)cc1OC,.,-3%,-36%[59 µM],12%,.,-7%
CCOc1ccc(Br)cc1S(=O)(=O)Nc1ccc(N2CCOCC2)cc1,3%,?,11µM*,-7%,.,-18%
Cc1ccccc1COC(=O)c1cc([N+](=O)[O-])ccc1N1CCOCC1,17%,-30%,?,2%,.,?
COc1ccc(C(CCNCc2ccc(N(C)C)cc2)c2ccccc2OC)cc1 (configuration not stated),-6%,10µM*,14µM*,50µM*,.,25µM*
C/C(=N/NC(=O)c1ccccn1)c1c[nH]c2ccccc12,5%,50µM*,?,39%,-18%,-25%
Cc1ccc(C(=O)N2CCc3ccccc32)o1,-1%,?,-4%[59 µM],14%,-3%,-3%
Cc1ccccc1CSc1nnc(NC(=O)Cc2cccs2)s1,-14%,71µM*,5%,35%,?,-21%
CN1CCN(c2ncc3nc(-c4ccc(F)cc4)c(=O)n(C4CC4)c3n2)CC1,-8%,.,-4%[0.501 µM],.,.,.
CC1(C)Oc2cc3c(cc2O1)OC(C)(C)O3,-18%,.,.,.,.,.
COCCn1c(C)cc(C(=O)COC(=O)c2cccc(O)c2)c1C,10%,?,?,-6%,.,-24%
c1ccc(Nc2ncnc3sccc23)cc1,-5%,1%,-9%,9%,.,-5%
CCCCCCCCCCCCCCCC[N+](C)(C)CCN(Cc1ccc(OC)cc1)c1ncccn1,14µM*,9%,-33%[59 µM],-25%,5%,?
CC(C(=O)N1c2ccccc2CC1C)N1CCN(S(=O)(=O)c2ccccc2F)CC1 (configuration not stated),.,28µM*,?,?,-4%,3.5µM*
Cc1ccc(C)c(NNC(N)=S)c1,50µM*,-16%,35µM*,6%,5%,-27%
COc1ccc(N2CCN(c3ncnc4c3cnn4C)CC2)cc1,.,-18%,14µM*,23%,.,-34%
COC(=O)c1cccc(Cn2c(Cl)c(/C=N/NC(=O)c3ccco3)sc2=O)c1,6%,56µM*,50µM*,37%,.,-18%
Nc1nc(C23CC4CC(CC(Cl)(C4)C2)C3)cs1,6%,71µM*,6%[59 µM],9%,0%,-26%
SMILES,Sfp PPTase inh,BAZ2B block,G9a inh,HP1b binding inh,L3MBTL1 inh,JMJD2A Tudor
Cc1nc2c3ccccc3nc(NNC(=O)CCC(=O)N3CCC(C)CC3)n2n1,6%,-21%,79µM*,5%[57 µM],.,-21%
CCn1c(C(=O)N2CCC(C(=O)NCCc3ccc(OC)cc3OC)CC2)cc2sccc21,.,-16%,-27%[59 µM],7%,.,-17%
COc1ccc(C2NCCc3c2[nH]c2ccccc32)cc1CSc1nc2ccccc2s1 (configuration not stated),45µM*,45µM*,8.9µM*,?,-14%,25µM*
CN1CCN(CCCCOc2ccc(F)cc2)CC1,-4%,-2%,-31%,43%,-4%,14%[57.1 µM]
O=C(NNC(=O)c1cccc(S(=O)(=O)N2CCc3ccccc32)c1)c1ccccc1,21%,-12%,10%,25%,4%,-17%
CN1Cc2c(N3CCOCC3)nc3sc(C#N)c(N)c3c2CC1(C)C,-8%,-8%,.,25%,-2%,-19%
CCOC(=O)/C(N=Nc1sc(C(=O)OCC)c(C)c1C(=O)OCC)=C(\C)O,-1%,-10%,-9%[59 µM],.,-4%,.
Cc1ccc(C)c(CN2C(=O)C(=O)c3ccccc32)c1,.,-3%,?,1%,.,-18%
COc1ccc(-c2cc3nc(C)c(CCC(=O)NC(C)c4ccccc4)c(C)n3n2)c(OC)c1 (configuration not stated),.,?,-2%[59 µM],13%,.,-20%
O=C(CN1CCN(c2ccccc2F)CC1)c1ccc(O)c(O)c1,?,-16%,32µM*,62%,.,-20%
O=C(CSc1ccccc1)N1CCc2c([nH]c3ccccc23)C1c1ccc(Cl)cc1 (configuration not stated),.,-26%,-29%[59 µM],-1%[57 µM],.,?
CCN1CCN(C/C(C)=C/c2ccccc2)CC1,-5%,-6%,-25%,23%,0%,2%
CCC(=O)N1N=C(c2ccc(C)cc2)CC1c1ccco1 (configuration not stated),-4%,-25%,45µM*,21%,-14%,-11%
O=C(CCc1ccccn1)N1CCCC(Nc2cccc(F)c2)C1 (configuration not stated),16%,-3%,10%,29%,.,7.1µM*
CCc1nc(Oc2cccc(F)c2)c2oc3ccccc3c2n1,.,231%,78%[59 µM],162%,.,137%
Cc1cc(C(=O)COc2ccc(Cl)cc2Br)c(C)n1C,-2%,-37%,-50%,?,-27%,?
COc1ccccc1/C=C\C(=O)OC[C@@H]1CCCN2CCCC[C@H]12,12%,.,.,.,.,.
CCC(C)C(=O)N1c2ccccc2C(=C2SC(C(=O)OC)=C(C(=O)OC)S2)C(=S)C1(C)C (configuration not stated),50µM*,8.9µM*,?,?,?,8.9µM*
